According to PubChem BioAssay AID1159580 (chemical genetic matrix, 2015):
“And” between values parts separate entries of the source, which are not always exact repeats. Identical values can stand only once. The whole screen tested about 5,500 compounds, of which about 2,000 (36%) were called active. About 18% were inconclusive and are not listed. Rule as the data show it: active = normalized growth mostly below about 0.91 (no sharp cut-off); inconclusive = no clear call, values can overlap the other calls; inactive = mostly above about 0.92. This is one part of the list.

Assay: chemical genetic growth profiling, strain panel (AID 1159580);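 also: tested at 20 µM; growth read once vehicle control cultures reached saturation at 30 °C; 1 = growth at the plate median or of vehicle wells; lower values mean less growth of the strain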
Settings: S. cerevisiae deletion strains, growth OD

Measured: normalized growth

CC1CNCCN1S(=O)(=O)c1cccc2cnccc12 (stereo unspecified)
inactive: locus YAL013W, strain DEP1, active compounds read low 1.01 and 1 | locus YAL040C, strain CLN3, active compounds read low 1.09 and 0.997 | locus YCL061C, strain MRC1 (second series), active compounds read low 0.998 and 1.01 | locus YDR150W, strain NUM1, active compounds read low 1 | locus YDR363W, strain ESC2, active compounds read low 0.993 and 1.01 | locus YER002W, strain NOP16, active compounds read low 0.988 and 1.01 | locus YGR078C, strain PAC10, active compounds read low 1.01 | locus YMR263W, strain SAP30, active compounds read low 1 | locus YNL153C, strain GIM3, active compounds read low 0.991 | locus YNL175C, strain NOP13, active compounds read low 0.996 and 0.999 | locus YNL197C, strain WHI3, active compounds read low 1.01 | locus YNL224C, strain SQS1, active compounds read low 1.02 | locus YNL322C, strain KRE1, active compounds read low 0.999 | locus YOR083W, strain WHI5 (second series), active compounds read low 1 and 1.03 | locus YPL055C, strain LGE1, active compounds read low 1.01 | locus YPL241C, strain CIN2, active compounds read low 0.996
